Source: PubChem (National Center for Advancing Translational Sciences (NCATS))
An excerpt weighted towards active compounds, which were near 2.3% of everything screened.
Giardia killer – Small Molecules that selectively kill Giardia lamblia: qHTS. Giardia lamblia trophozoite viability. activity change, % at 7.66 µM, hits read low. 0.15% of 340,000 active; in the data active = activity change below about -80%; inconclusive = between about -30% and that limit;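 note: parasites exposed to compound for two days anaerobically before the ATP read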
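Luminescence from cellular ATP indicates surviving trophozoites (100 cells/well) following 48 hrs anaerobic compound treatment at 37 deg C; signal develops 15-30 min at room temperature.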
IDH1 R132H inh – qHTS for Inhibitors of mutant isocitrate dehydrogenase 1 (IDH1): qHTS. IDH1-R132H enzyme, NADPH consumption, diaphorase/resazurin fluorescence. Potency, µM (highest dose often 76.6 µM), hits mostly inhibitors. 0.093% of 390,000 active; note: nearly all actives have a fitted effect of over 65% in size
Target sequence (O75874 whole entry R132H, stated change not applied): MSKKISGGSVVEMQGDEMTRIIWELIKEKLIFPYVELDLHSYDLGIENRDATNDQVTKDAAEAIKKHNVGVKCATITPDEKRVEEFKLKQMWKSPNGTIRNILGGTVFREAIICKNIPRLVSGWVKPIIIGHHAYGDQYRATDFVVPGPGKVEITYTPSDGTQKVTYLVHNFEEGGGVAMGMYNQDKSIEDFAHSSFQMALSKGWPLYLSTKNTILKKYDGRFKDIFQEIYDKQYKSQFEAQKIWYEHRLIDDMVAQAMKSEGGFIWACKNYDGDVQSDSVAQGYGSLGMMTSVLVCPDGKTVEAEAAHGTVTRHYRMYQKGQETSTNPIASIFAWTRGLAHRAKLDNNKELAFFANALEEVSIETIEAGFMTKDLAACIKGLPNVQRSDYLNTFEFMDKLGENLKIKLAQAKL
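IDH1-R132H (0.5 ug/mL dispensed) in pH 7.5 Tris buffer was preincubated 30 min with compound, then given a substrate mix of 0.016 mM NADPH and 2 mM alpha-KG for 80 min at room temperature; remaining NADPH was read by diaphorase/resazurin fluorescence.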
Nrf2 block – Nrf2 qHTS screen for inhibitors. A549 ARE-Fluc reporter, luciferase luminescence, 18-24 h. Potency, µM (series often up to 46 µM), hits mostly inhibitors. 2.1% of 360,000 active. AID 504444, 2011; note: nearly all actives have a fitted effect of over 60% in size
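Concentration-response testing used A549 ARE_Fluc cells at 5000 cells/well. Following an 18-24 h compound incubation, viability was read by fluorescence (Ex 405/Em 525) and luciferase output by luminescence.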
A549 tox – Nrf2 qHTS screen for inhibitors: counterscreen for cytotoxicity. A549 ARE-Fluc cells, CellTiter-Fluor viability, 18-24 h. Potency, µM (highest dose often 46 µM), actives largely listed as inhibitors. 0.16% of 390,000 active. AID 504648, 2011
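A549 ARE-Fluc cells in 5% FBS OPTI-MEM, 5000 cells/well, rested 2 h then exposed to compounds in concentration-response for 18-24 h at 37 °C. Viability by CellTiter-Fluor fluorescence (Ex 405/Em 525) after 30 min; luciferase luminescence (BugLite, 15 min, RT) read afterwards.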
Anesthetic bind – qHTS Assay for Identification of Novel General Anesthetics; apoferritin/1-aminoanthracene competitive binding, fluorescence; 0.074% of 350,000 active; Potency, µM (titrated, usually from 77.5 µM), usual class: inhibitors; note: nearly all actives have a fitted effect of over 20% in size
Target sequence (P02791 2-175 limits assumed): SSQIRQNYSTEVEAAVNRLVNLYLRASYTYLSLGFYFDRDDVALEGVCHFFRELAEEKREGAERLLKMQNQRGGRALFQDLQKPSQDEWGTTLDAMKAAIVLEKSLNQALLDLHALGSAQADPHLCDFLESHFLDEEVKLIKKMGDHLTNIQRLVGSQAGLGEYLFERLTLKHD
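Horse-spleen apoferritin (10 uM) in 50% saturated 1-aminoanthracene in PBS was incubated 10 min at room temperature with compound. Fluorescence (ex 380, em 535 nm) was normalized to free and bound 1-AMA, with concentration-response fitted by a four-parameter Hill equation.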
Nrf2 activator – qHTS of Nrf2 Activators; AID 624171, 2012; AREc32 ARE-luciferase reporter (MCF7-derived line), luminescence, 24 h; 0.31% of 410,000 active; Potency, µM (series often up to 46.1 µM), usual class: activators; note: nearly all actives have a fitted effect of over 65% in size
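Cells of the AREc32 ARE-luciferase line are plated in OPTI-MEM containing 5% FBS and left overnight at 37 deg C. Compounds are pinned in, incubation continues 24 hr, and firefly luciferase signal is then measured.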
Resorufin autofl – qHTS for Inhibitors of mutant isocitrate dehydrogenase 1 (IDH1): Cherrypicks Autofluorescence Interference. shares compounds with IDH1 R132H inh. Resorufin detection reagent fluorescence interference, cell-free. inhibition of signal, % at 51.2 µM. 750 tested, under 10 active. AID 623980, 2012
IDH1 WT – qHTS for Inhibitors of mutant isocitrate dehydrogenase 1 (IDH1): Cherrypicks in WT IDH1 | AID 623995, 2012 | 9% of 750 active | shares compounds with IDH1 R132H inh | WT IDH1 enzyme, NADPH diaphorase/resazurin fluorescence | Potency, µM (series often up to 115 µM), hits mostly inhibitors; note: nearly all actives have a fitted effect of over 55% in size
Target sequence (O75874 whole entry, looked up): as the sequence (O75874 whole entry R132H, stated change not applied) above, with H132R counted along it
IDH1 R132H conf – qHTS for Inhibitors of mutant isocitrate dehydrogenase 1 (IDH1): Confirmation of Cherrypicks; Potency, µM (series often up to 76.6 µM), hits mostly inhibitors; AID 624002, 2012; 83% of 750 active; IDH1 R132H enzyme, NADPH diaphorase/resazurin fluorescence; shares compounds with IDH1 R132H inh; note: nearly all actives have a fitted effect of over 50% in size
Hits are given with their value; 0 = inactive; ? = inconclusive; - = no result given; [ ] = remark or other dose. Unless noted, calls come from the whole dose curve; as a rule, active = well fitted curve in the direction sought with a large enough effect; inconclusive = small, poorly fitted or top-dose-only effect, or another doubt; inactive = no such curve, though single readings can be large; an effect the other way counts as inactive or inconclusive.

SMILES | Giardia killer | IDH1 R132H inh | Nrf2 block | A549 tox | Anesthetic bind | Nrf2 activator | Resorufin autofl | IDH1 WT | IDH1 R132H conf
O=C(c1ccncc1)N1N=C(c2ccc(Cl)cc2)CC1c1ccccc1O (stereo unspecified) | 0 | 52µM | 0 | 0 | 0 | ? | 0 | 0 | 35µM
COc1ccc(C2C(C#N)=C(N)N(c3sc4c(c3C#N)CCCC4)C3=C2C(=O)CC(C)(C)C3)cc1OC (stereo unspecified) | 0 | ? | 0 | 0 | ? | 0 | 0 | 0 | 0
COC(=O)[C@@]12CCCCN1[C@H](c1ccc(-c3ccc(F)cc3)c(OC)c1)[C@@H]1C(=O)N(C)C(=O)[C@@H]12 | 0 | 40µM | ? | 0 | - | 0 | 0 | 0 | 6.3µM
Cc1cc2occ(CC(=O)N(C)CC(=O)Nc3c(C)cccc3C)c2cc1C | 0 | 0 | 0 | 0 | - | 0 | - | - | -
Cc1ccccc1-c1ccnc2c(-c3ccc(F)cc3)c(C)nn12 | - | 0 | ? | 0 | 0 | 0 | - | - | -
Cc1nn(-c2ccc(N3CCCC3)nn2)c(C)c1CCC(=O)Nc1ccc(F)c(Cl)c1 | - | 0 | ? | 0 | 0 | 0 | - | - | -
COCc1ccc(-c2c(-c3ccc(OC)cc3)oc(=O)c3cc(OC)c(OC)cc23)cc1 | 0 | 32µM | 0 | 0 | - | 0 | 0 | 0 | 10µM
Cc1cc(C(=O)NCc2cc(F)cc3c2OCOC3)nn1C | 0 | 0 | 0 | 0 | 0 | 0 | - | - | -
Cc1nc(CN(C)c2ncnc3cc(-c4ccc5c(c4)OCO5)ccc23)cs1 | - | - | 0 | 0 | - | - | - | - | -
Nc1nc2c(c(=O)[nH]1)N(C=O)C(CNc1ccc(C(=O)NC(CCC(=O)O)C(=O)O)cc1)CN2 (stereo unspecified) | - | - | - | - | 0 | - | - | - | -
Cc1ccc(NC(=O)Cn2cc(S(=O)(=O)c3ccc(C)cc3)c(=O)c3cc4c(cc32)OCO4)cc1 | - | 0 | 0 | 0 | 0 | 0 | - | - | -
COc1ccc(-c2c3c(=O)n(C)c(=O)n(C)c3c3n2-c2ccccc2NC3c2ccc(O)cc2O)cc1 (stereo unspecified) | - | 35µM | 0 | 0 | 0 | 0 | 0 | 0 | 8.9µM
Cc1ccc(S(=O)(=O)Oc2ccc3c(c2)O/C(=C\c2cccnc2)C3=O)cc1 | 0 | ? | 0 | 0 | 0 | 0 | 0 | 0 | 25µM
CCOc1ccc2nc(NC(=O)c3cc(=O)c4ccc(C)cc4o3)sc2c1 | - | 0 | 0 | 0 | 0 | 0 | - | - | -
NNC(=O)CSc1c(-c2ccccc2)c2cc(Cl)ccc2[nH]c1=O | 0 | ? | 0 | 0 | 0 | 0 | 0 | 0 | 0
O=C(Nc1ccc(S(=O)(=O)NCCc2ccccc2)cc1)c1ccco1 | 0 | 0 | 0 | 0 | ? | 0 | - | - | -
CC1=NOC(=O)/C1=C\c1ccc(-c2ccc(Br)cc2)o1 | 0 | 21µM | ? | 0 | ? | 0 | 0 | ? | 22µM
COc1cccc(OC)c1C(=O)Oc1ccc2c(c1)O/C(=C\c1ccncc1)C2=O | 0 | ? | ? | 0 | 0 | 0 | 0 | 0 | 20µM
COc1cc2c(O)c3c(c(-c4ccc5c(c4)OCO5)c2cc1OC)C(=O)OC3 | 0 | ? | ? | 18µM | 0 | 0 | 0 | ? | 25µM
CCOC(=O)c1cc([N+](=O)[O-])sc1N | 0 | 0 | 0 | 0 | 0 | 0 | - | - | -
O=C(N/N=C/c1ccc(OC(F)F)cc1)c1cc[n+]([O-])cc1 | 0 | 0 | 0 | 0 | 0 | 0 | - | - | -
O=C(NC1CCCC1)C(c1ccco1)N(C(=O)c1ccco1)c1ccccc1 (stereo unspecified) | 0 | ? | ? | ? | 0 | 0 | 0 | 0 | 39.8µM
COc1cc([C@@H]2c3cc4c(cc3[C@@H](O)[C@H]3COC(=O)[C@H]23)OCO4)cc(OC)c1O[Si](C)(C)C(C)(C)C | 0 | 28.2µM | ? | ? | 0 | 0 | 0 | ? | ?
CC(=O)c1cccc(N(C(=O)c2ccco2)C(C(=O)NC2CCCCC2)c2ccc(C)o2)c1 (stereo unspecified) | 0 | ? | 0 | 0 | 0 | 0 | 0 | 0 | 39.8µM
NC(c1csc(Nc2nncc3ccccc23)n1)C1CCCCC1 (stereo unspecified) | - | - | - | - | - | 0 | - | - | -
SMILES | Giardia killer | IDH1 R132H inh | Nrf2 block | A549 tox | Anesthetic bind | Nrf2 activator | Resorufin autofl | IDH1 WT | IDH1 R132H conf
CCc1ccc(N(C(=O)c2ccco2)C(C(=O)NC2CCCC2)c2ccco2)cc1 (stereo unspecified) | 0 | ? | 0 | 0 | - | 0 | 0 | 0 | 39.8µM
C#C[C@@]1(O)CC[C@@H]2[C@@H]3CCC4=CC(=O)CC[C@@H]4[C@H]3CC[C@]21C | - | - | - | - | 0 | - | - | - | -
Cc1ccc(NC(=O)C2CC(=O)N/C(=N/N=C/c3ccco3)S2)cc1 (stereo unspecified) | 0 | 0 | 0 | 0 | 0 | ? | - | - | -
CCOC(=O)c1cc(-c2ccc(/C=C3/C(=O)N(c4ccc(C(=O)O)cc4)N=C3C)o2)ccc1Cl | 0 | ? | 0 | 0 | 0 | ? | 0 | 5µM | 1.3µM
COC(=O)[C@@]12CCCCN1[C@H](c1ccc(-c3ccc4c(c3)OCO4)c(OC)c1)[C@@H]1C(=O)N(C)C(=O)[C@@H]12 | 0 | ? | ? | 0 | - | 0 | 0 | 0 | 11µM
Cc1ccccc1NC(=O)c1c(C)oc2ccc(O)c(CN3CCCCCC3)c12 | - | 0 | ? | 0 | 0 | 0 | - | - | -
COc1ccc(NC(=O)CSc2oc(-c3cccs3)nc2S(=O)(=O)c2ccc(Br)cc2)c(OC)c1 | - | 0 | 0[9.27 µM] | 0 | 0 | 0 | - | - | -
Cc1cccc(N2C(=O)CCSC23C(=O)N(Cc2ccc(F)cc2)c2ccccc23)c1 (stereo unspecified) | - | ? | ? | 0 | 0 | 0 | 0 | 0 | 20µM
COc1cc(C2c3c(-c4cc(C)ccc4O)n[nH]c3C(=O)N2CCCO)ccc1OCCC(C)C (stereo unspecified) | - | 40µM | 0 | 0 | 0 | 0 | 0 | 0 | 25µM
C=CCn1c(SCC(=O)N2CCN(C(=O)c3ccco3)CC2)nc2sc(CC)cc2c1=O | 0 | ? | ? | 0 | 0 | 0 | 0 | 0 | 18µM
CCCCn1cc2c(c1-c1ccc(Br)cc1)c(=O)n(C)c(=O)n2C | - | ? | ? | 0 | 0 | 0 | - | - | -
